Compound activity deposited in PubChem BioAssay by National Center for Advancing Translational Sciences (NCATS).
BAZ2B block: qHTS Assay for Inhibitors of BAZ2B | Bromodomain adjacent to zinc finger domain protein 2B (Homo sapiens), Q9UIF8 | AlphaScreen BAZ2B-H3K14Ac peptide displacement | Potency, µM (top dose mostly 114 µM), inactives show at the top dose activity change, negative = inhibition, hits mostly inhibitors | 4.4% of 360,000 active | AID 504333, 2011; also: % is scaled to controls: 0 for no effect and ±100 for the full control effect; nearly all actives have a fitted effect of over 60% in size
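AlphaScreen displacement of biotin-H3(5-23)K14Ac peptide (50 nM final) from BAZ2B (50 nM final) in PBS pH 7.4, 0.01% Tween-20; complex preformed 30 min RT, then compounds (top 110 uM) 30 min RT, beads 20 min dark.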
HP1b binding inh: HTS for Inhibitors of HP1-beta Chromodomain Interactions with Methylated Histone Tails; AlphaScreen HP1-beta / biotin-H3K9me3 peptide binding; Potency, µM (series often up to 114 µM), for inactives: at the highest dose activity change, negative = inhibition, actives largely listed as inhibitors; 0.56% of 390,000 active; AID 540317, 2011; also: nearly all actives have a fitted effect of over 70% in size
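AlphaScreen: HP1-beta (50 nM) preformed 30 min with biotin-H3(1-18)K9me3 peptide (50 nM) in PBS pH 7.4, 0.01% Tween-20. Compound added for 30 min at RT, then streptavidin donor/nickel chelate acceptor beads (10 ug/mL) for 30 min.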
G9a inh: qHTS Assay for Inhibitors of Histone Lysine Methyltransferase G9a | Histone-lysine N-methyltransferase EHMT2 (Homo sapiens), Q96KQ7 | G9a H3K9 monomethylation, AlphaScreen, 2 h | Potency, µM (highest dose often 102 µM), without a hit: top-dose activity, negative = inhibition, actives largely listed as inhibitors | 8.8% of 350,000 active | AID 504332, 2011; also: % is scaled to controls: 0 for no effect and ±100 for the full control effect; nearly all actives have a fitted effect of over 75% in size
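AlphaScreen read-out: biotin-H3K9 peptide (500 nM) methylation by 20 nM enzyme with 20 uM SAM, 2 h at room temperature after 15 min compound preincubation; anti-monomethyl H3K9 antibody plus donor/acceptor beads, 10 min dark.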
JMJD2A Tudor inh: qHTS Assay for Inhibitors of JMJD2A-Tudor Domain; Potency, µM (titrated, usually from 114 µM), inactives show top-dose activity change, negative = inhibition, actives largely listed as inhibitors; Lysine-specific demethylase 4A (Homo sapiens), O75164; 4.4% of 390,000 active; AlphaScreen JMJD2A-Tudor / H3K4me3 peptide binding; also: % is scaled to controls: 0 for no effect and ±100 for the full control effect; nearly all actives have a fitted effect of over 50% in size
GLS inh: qHTS for Inhibitors of Glutaminase (GLS); Glutaminase kidney isoform, mitochondrial (Homo sapiens), O94925; GLS enzymatic activity, qHTS titration; Potency, µM (highest dose often 45.5 µM), for inactives: top-dose activity change, negative = inhibition, hits mostly inhibitors; 0.21% of 410,000 active; AID 624170, 2012; also: % is scaled to controls: 0 for no effect and ±100 for the full control effect
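hKGA in 45 mM KH2PO4 pH 8.2, 0.02% Tween-20 with pin-transferred compounds; 1 mM L-glutamine (stock) plus glutamate oxidase/HRP/Amplex Red coupling added. Fluorescence read initially and after 30 min at RT.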
Numbers without * were called inactive; [ ] = another dose, or the depositor's remark. Shown are actives, neighbours in structure and some others; about 10% of the full set was active somewhere. Calls follow the shape of the dose curve; as a rule, active = well fitted curve in the direction sought with a large enough effect; inconclusive = small, poorly fitted or top-dose-only effect, or another doubt; inactive = no such curve, though single readings can be large; an effect the other way counts as inactive or inconclusive. Potency is read from the fitted curve at half-maximal effect.

What do the screens show for `NC1=NC(=O)C(c2ccccc2)(c2ccccc2)S1`?
HP1b binding inh: 19%; JMJD2A Tudor inh: -3%; GLS inh: 3%

Results for N#CC1(Cc2ccc(Cl)cc2)c2ccccc2C=CN1C(=O)c1ccccc1 (configuration not stated) ?
BAZ2B block: -6%; HP1b binding inh: 4%; G9a inh: inconclusive; JMJD2A Tudor inh: -21%; GLS inh: 4%

How did O=C(NCc1ccccc1)c1ccc2c(c1)nc1n2CCOC1 do in these assays?
BAZ2B block: 3%; HP1b binding inh: 28%[57 µM]; G9a inh: -7%[59 µM]; JMJD2A Tudor inh: 2%; GLS inh: 1%

Results for Cc1ccc(-n2cc(CN(C)Cc3ncc[nH]3)c(-c3cccc(C)c3)n2)cc1 ?
BAZ2B block: 50µM*; HP1b binding inh: -3%; G9a inh: inconclusive; JMJD2A Tudor inh: 32µM*; GLS inh: -15%

How did O=C(/C=C/c1cccnc1)c1ccccc1O do in these assays?
BAZ2B block: -26%; HP1b binding inh: 38%; G9a inh: 35µM*; JMJD2A Tudor inh: 0%; GLS inh: -10%

Results for O=C(CN1C(=O)NC2(CCCc3ccccc32)C1=O)N1CCCCC1 (configuration not stated) ?
BAZ2B block: 8%; HP1b binding inh: 11%; G9a inh: 50µM*; JMJD2A Tudor inh: -6%; GLS inh: -12%

What do the screens show for `CCC(C)n1c(=O)c2sccc2n2c(CCCC(=O)N3CCC(C(N)=O)CC3)nnc12` (configuration not stated)?
BAZ2B block: -13%; HP1b binding inh: 72%; G9a inh: 50%; JMJD2A Tudor inh: -8%; GLS inh: 2%

What do the screens show for `COc1ccc(Cc2n[nH]c(=S)o2)cc1`?
BAZ2B block: -4%; HP1b binding inh: 26%; JMJD2A Tudor inh: 32µM*; GLS inh: 12%

Results for CC(=O)N[C@@H]1C(O)OC(CO)C(O)C1O (some centres not stated) ?
G9a inh: -4%[2.33 µM]; GLS inh: -4%

Results for COc1ccc(/C=C/C(=O)NC(=S)NNC(=O)Cc2cccs2)cc1 ?
BAZ2B block: 6%; HP1b binding inh: 41%; G9a inh: 32µM*; JMJD2A Tudor inh: 13%; GLS inh: 13%

How did Cc1nn(C)c2c1c(-c1ccccc1)cc(=O)n2CC(=O)NC(C)c1ccccc1 (configuration not stated) do in these assays?
BAZ2B block: 50µM*; HP1b binding inh: 40µM*; G9a inh: -45%[59 µM]; JMJD2A Tudor inh: 50µM*; GLS inh: inconclusive

How did Cc1ccc(-n2ncc3c(NCCC4=CCCCC4)ncnc32)cc1 do in these assays?
BAZ2B block: -1%; HP1b binding inh: 12%; G9a inh: inconclusive; JMJD2A Tudor inh: -8%; GLS inh: 2%

Results for CCCCCOC(=O)c1ccc(OC(=O)c2sc3ncn(Cc4cccc(F)c4)c(=O)c3c2C)cc1 ?
BAZ2B block: 12%; HP1b binding inh: 44%; G9a inh: -5%[59 µM]; JMJD2A Tudor inh: 6%; GLS inh: -3%

Results for COc1ccc(CCN(C)Cc2ccc(OC)c(OCc3ccccc3)c2)cc1OC ?
BAZ2B block: inconclusive; HP1b binding inh: -52%; G9a inh: inconclusive; JMJD2A Tudor inh: 3.2µM*; GLS inh: 8%

What do the screens show for `Cc1ccc2nc(N(CCCN(C)C)C(=O)c3sc4ccccc4c3Cl)sc2c1`?
BAZ2B block: inconclusive; HP1b binding inh: inconclusive; G9a inh: 50µM*; JMJD2A Tudor inh: 45µM*; GLS inh: 0%

How did CCCCNC(=O)C1(C)CCN1C(=O)c1oc2ccccc2c1C (configuration not stated) do in these assays?
GLS inh: -3%

Results for Cc1ccc(C(=O)N/N=C\c2ccc(-c3ccc([N+](=O)[O-])cc3)o2)cn1 ?
BAZ2B block: -9%; HP1b binding inh: 18%; JMJD2A Tudor inh: -9%; GLS inh: -7%

How did CC(C)OC(=O)c1cccc(C(=O)O)n1 do in these assays?
BAZ2B block: inconclusive; HP1b binding inh: 6%; G9a inh: 2.5µM*; JMJD2A Tudor inh: 7.1µM*; GLS inh: 5%

Results for CCCCOc1cccc(C(=O)N(Cc2ccc(N(C)C)cc2)C2CCS(=O)(=O)C2)c1 (configuration not stated) ?
BAZ2B block: -19%; HP1b binding inh: inconclusive; G9a inh: 28%[59 µM]; JMJD2A Tudor inh: 56µM*; GLS inh: 19%

Results for C=CCc1c(C)[nH]c2c(OC)cccc2c1=S ?
BAZ2B block: -34%; HP1b binding inh: 2%; G9a inh: 4µM*; JMJD2A Tudor inh: inconclusive; GLS inh: -17%

Results for CCCCn1c(-c2csc3ccccc23)n[nH]c1=S ?
BAZ2B block: -2%; HP1b binding inh: 22%; G9a inh: 1.4µM*; JMJD2A Tudor inh: inconclusive; GLS inh: -20%

Results for CCc1ccc(C(=O)c2cn(CC(=O)Nc3ccc4c(c3)OCO4)c3ccc(OC)cc3c2=O)cc1 ?
BAZ2B block: 79µM*; HP1b binding inh: -10%; G9a inh: 14µM*; JMJD2A Tudor inh: 8.9µM*; GLS inh: -5%

How did NC(=O)NC(CC(=O)NNC(=O)c1cccs1)c1ccc(Cl)cc1 (configuration not stated) do in these assays?
HP1b binding inh: 39%; JMJD2A Tudor inh: -5%; GLS inh: -3%

What do the screens show for `COc1ccc(-c2noc(CCC(=O)NCc3cccnc3)n2)cc1`?
BAZ2B block: 7%; HP1b binding inh: -4%; G9a inh: 5%; JMJD2A Tudor inh: -16%; GLS inh: -15%

How did C/C(=N\O)C(C)/[N+]([O-])=C/c1nc(C)c(C)n1O (configuration not stated) do in these assays?
HP1b binding inh: 5%; JMJD2A Tudor inh: 7.1µM*; GLS inh: 29%

Results for CC1CN(c2nnc(NC(=O)c3ccccc3)s2)CC(C)O1 (configuration not stated) ?
BAZ2B block: -11%; HP1b binding inh: 25%; G9a inh: 56µM*; JMJD2A Tudor inh: -20%; GLS inh: -13%

How did Cc1cccc(NC(=O)CCc2c(C)nc3nc(CNC(=O)c4cccc(F)c4)nn3c2C)c1 do in these assays?
BAZ2B block: -2%; HP1b binding inh: 48%; G9a inh: -1%[59 µM]; JMJD2A Tudor inh: 2%; GLS inh: 1%

What do the screens show for `CCc1ccc(NS(=O)(=O)c2cccc3nonc23)cc1`?
BAZ2B block: inconclusive; HP1b binding inh: -12%; G9a inh: 45µM*; JMJD2A Tudor inh: -26%[11.4 µM]; GLS inh: 7%
